Screening results deposited in PubChem by National Center for Advancing Translational Sciences (NCATS).
Shown is part of a subset that was picked to be rich in hits.
KDM5B inhibitor – Primary screen for KDM5B Histone Demethylases FDH-coupled qHTS | KDM5B demethylase, FDH-coupled NADH fluorescence (FDH is formaldehyde dehydrogenase) | Potency, µM (series often up to 57.7 µM), actives largely listed as inhibitors | 220,000 tested, 2.6% active | AID 1347165, 2019; active = well fitted inhibition curve with a large enough effect; also: nearly all actives have a fitted effect of over 70% in size
Target sequence (Q9UGL1 whole entry, looked up): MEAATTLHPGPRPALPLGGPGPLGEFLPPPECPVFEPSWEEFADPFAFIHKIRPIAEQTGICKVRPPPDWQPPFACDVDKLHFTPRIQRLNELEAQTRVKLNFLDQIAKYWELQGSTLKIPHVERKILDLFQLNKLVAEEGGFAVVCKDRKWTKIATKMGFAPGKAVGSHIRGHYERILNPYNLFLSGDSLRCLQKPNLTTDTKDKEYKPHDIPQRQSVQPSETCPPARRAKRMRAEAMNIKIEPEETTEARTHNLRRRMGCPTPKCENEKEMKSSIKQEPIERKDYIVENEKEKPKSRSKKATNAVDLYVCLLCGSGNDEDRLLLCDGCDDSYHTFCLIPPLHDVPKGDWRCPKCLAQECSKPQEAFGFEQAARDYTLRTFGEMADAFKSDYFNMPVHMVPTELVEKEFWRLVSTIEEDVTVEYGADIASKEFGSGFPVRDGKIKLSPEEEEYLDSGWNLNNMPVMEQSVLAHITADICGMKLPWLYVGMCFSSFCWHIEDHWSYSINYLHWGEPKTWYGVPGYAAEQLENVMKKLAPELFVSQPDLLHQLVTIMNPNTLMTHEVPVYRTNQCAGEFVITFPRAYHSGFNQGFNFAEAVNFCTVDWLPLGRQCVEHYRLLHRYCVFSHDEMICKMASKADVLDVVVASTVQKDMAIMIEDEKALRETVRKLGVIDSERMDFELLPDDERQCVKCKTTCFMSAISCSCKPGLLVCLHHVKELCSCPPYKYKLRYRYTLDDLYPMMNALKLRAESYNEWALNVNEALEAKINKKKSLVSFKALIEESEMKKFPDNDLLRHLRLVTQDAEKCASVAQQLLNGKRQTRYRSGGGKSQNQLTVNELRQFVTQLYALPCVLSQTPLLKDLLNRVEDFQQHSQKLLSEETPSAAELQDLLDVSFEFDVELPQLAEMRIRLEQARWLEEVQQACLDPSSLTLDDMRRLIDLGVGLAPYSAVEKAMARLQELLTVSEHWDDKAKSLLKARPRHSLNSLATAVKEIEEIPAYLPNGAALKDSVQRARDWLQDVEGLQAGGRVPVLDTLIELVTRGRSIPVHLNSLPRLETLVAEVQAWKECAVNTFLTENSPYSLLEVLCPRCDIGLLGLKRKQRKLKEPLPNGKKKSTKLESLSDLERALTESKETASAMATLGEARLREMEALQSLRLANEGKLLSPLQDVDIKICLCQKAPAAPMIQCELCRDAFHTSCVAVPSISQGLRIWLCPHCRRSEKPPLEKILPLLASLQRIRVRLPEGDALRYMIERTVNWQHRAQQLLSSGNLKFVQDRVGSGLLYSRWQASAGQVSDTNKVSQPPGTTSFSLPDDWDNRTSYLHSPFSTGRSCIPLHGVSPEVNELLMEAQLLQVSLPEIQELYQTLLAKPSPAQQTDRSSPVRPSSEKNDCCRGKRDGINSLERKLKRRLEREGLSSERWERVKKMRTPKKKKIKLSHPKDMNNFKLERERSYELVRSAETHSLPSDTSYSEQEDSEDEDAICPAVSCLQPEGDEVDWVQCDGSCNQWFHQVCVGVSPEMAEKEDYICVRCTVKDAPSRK
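Coupled FDH/NAD⁺ fluorescence readout. KDM5BΔAP 200 nM final; compound titration, 10 min RT preincubation; substrate mix 12.5 µM H3K4me3, 25 µM 2-OG, 50 µM Fe(II), 100 µM ascorbate, 0.25 mM NAD⁺, 0.25 U/mL FDH; ΔRFU over 30 min.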
Hits are given with their value; i = inactive.

SMILES | KDM5B inhibitor
CS(=O)(=O)NCCc1ccc(C(=O)COc2ccccc2Br)s1 | i
O=C(NCCc1ccc(Cl)cc1)c1cc(-c2ccc(Cl)cc2Cl)c2cccn2n1 | i
COc1cc(S(=O)(=O)N2CCC(C(N)=O)CC2)c(OC)cc1Cl | i
Cc1ccsc1C(=O)N1CCC2(CCCCO2)CC1 | i
O=C(CCCc1ccccc1)NCc1nnc2c(-c3nc(C4CC4)no3)cccn12 | 28µM
O=S(=O)(Cc1cccc(F)c1)Cc1csc(-c2ccccc2)n1 | i
COc1ccc(OC)c(NC(=O)Nc2cccc(-c3ccc(N4CCCCC4)nn3)c2)c1 | i
COc1cccc(NC(=O)c2ccc(-c3nnc4ccc(NC(=O)C5CCC5)cn34)cc2)c1 | 25µM
Cc1ccc(Nc2nc(N)c(C(=O)c3cc(C)ccc3C)s2)cc1 | i
Cn1ccc(C(=O)Nc2ccc3c(c2)OCCO3)n1 | i
Cn1c(C(=O)NC2CCN(C3CC3)C2)cc2ccccc21 (stereo not given) | i
Cn1nc(C(=O)Nc2ccccc2Oc2ccccc2)c2ccccc2c1=O | i
Cc1cc(C)cc(NC(=O)N2CCCC2c2ccco2)c1 (stereo not given) | i
CC(=O)c1ccc(CN2CCCCC2)c(OC(C)C)c1 | i
O=C(NC1CCN(c2cc(-c3ccc(F)cc3)[nH]n2)CC1)c1c[nH]c2ccccc12 | i
CN(C)/C=C\C(=O)c1cccs1 | i
Cc1noc(-c2cn(C3CCCN(C(=O)c4ccccc4)C3)nn2)n1 (stereo not given) | i
C1=C(CCNc2ncncc2-c2nc(-c3ccccc3)no2)CCCC1 | 28µM
CCCNC(=O)COC(=O)c1csc(NCc2ccccc2)n1 | i
Cn1nc(C2CCCN2)c2c(C(=O)NCC(F)(F)F)cc(C3CC3)nc21 (stereo not given) | 79µM
C=CCNC(=O)NC(=O)CN1CCc2ccccc2C1 | i
CCC1=C(C(=O)OC)C(c2ccc(OC)cc2OC)N2C(CC(=O)NC3CC3)=CSC2=N1 (stereo not given) | i
C[C@@H]1CN(C(=O)c2ccc3c(c2)N(C)C(=O)CO3)C[C@@]1(O)C1CCC1 | i
N#Cc1ccc(NC(=O)N2CCN(Cc3nc(-c4cccc(C(F)(F)F)c4)no3)CC2)cc1 | i
O=C(NC1CCCN(c2ccc(C(F)(F)F)cn2)C1)c1ccnc(Cl)c1 (stereo not given) | i
SMILES | KDM5B inhibitor
COc1ccc(NC(=O)c2cc(-c3cccnc3)nc3ccccc23)cc1 | i
O=[S+]([O-])(NC1CCN(c2nc3ncccc3o2)CC1)c1cccs1 | 22µM
CCCc1c(C)nc(Nc2nc(C)c3cc(CC)ccc3n2)[nH]c1=O | i
Fc1cccc(CN2CCNc3cc(Nc4ccccc4)ncc3C2)c1 | i
CN(C)C[C@@H]1CN(c2ccncn2)C[C@H]1NC(=O)Cc1c[nH]c2ccccc12 | i
COc1cc(OC)c(C(=O)N[C@H]2COC[C@H]2Cc2cc(C)no2)cc1OC | 20µM
O=C(Cn1cccc1-c1nc(-c2ccc3c(c2)OCO3)no1)NCc1ccc(Cl)cc1 | i
NC(=O)c1ccc(NC(=O)Cn2cnc3ccc(Cl)cc3c2=O)cc1 | i
FC(F)Oc1ccc(CNC23CC4CC(CC(C4)C2)C3)cc1 | i
COCCn1c(-n2nc(C)cc2C)nc2c1c(=O)n(Cc1ccccc1)c(=O)n2C | i
CCCn1c(=O)n(CC(=O)NCC(=O)Nc2cccc(C)c2C)c2ccccc21 | i
COc1ccc(CN2CC(COc3ccccc3)C3(C2)CN(c2ccccc2)C3)cc1O (stereo not given) | 32µM
COCCn1c(SCC(=O)NC2CC2)nc2ccccc21 | i
Cc1cc(C)n(C2CCN(c3nccc(-c4ccccn4)n3)C2)n1 (stereo not given) | i
O=C1CC2CCN(C(=O)c3ccc(F)cc3)CC2CCN1 (stereo not given) | i
COc1ccc(CN(C)C2CCc3nn(C)c(=O)n3CC2)cc1Cn1cccn1 (stereo not given) | i
O=C(NC1CCN(Cc2ccc(F)cc2)CC1)c1cccs1 | i
COc1cc2c(cc1OC)C(C[C@H]1CN(C(=O)c3ccc(C#N)cc3)CC[C@H]1CC(=O)O)=NCC2 | i
COc1cc(=O)n(-c2ccccc2C)nc1C(=O)NCc1ccc(Cl)cc1 | i
COc1cccc(-c2ncc(CNC(=O)[C@H]3CC[C@@H](N)C3)s2)c1 | 25µM
CC(Oc1ccc(Cl)cc1Cl)C(=O)NCCc1cccs1 (stereo not given) | i
CC(=O)NCc1ccc(S(=O)(=O)N2CCN(c3ccccn3)CC2)cc1 | i
Cc1ccc(NS(=O)(=O)c2cc(-c3ccc4nnc(C)n4n3)ccc2C)cc1 | i
COc1ccccc1CNc1ncncc1-c1nc(-c2ccccc2)no1 | 32µM
CC(C)c1cnc2c(c1SCCN1CCOCC1)c(=O)n(C)c(=O)n2C | i
SMILES | KDM5B inhibitor
O=Cc1cn[nH]c1-c1cccnc1 | i
Cc1ccc(NC(=O)CN2CCN(C(=O)NCc3ccc(C)c(F)c3)CC2)cc1 | i
CCn1c(C2CCCN(Cc3c(C(=O)O)[nH]c4ccc(C)cc34)C2)n[nH]c1=O (stereo not given) | 28µM
CSC1=N/C(=C\c2ccc(Cl)c(Cl)c2)C(=O)S1 | i
Nc1nonc1C(=O)N1CCN(C(=O)Nc2ccc(F)c(Cl)c2)CC1 | i
CCOc1ccccc1C(=O)NCc1nnc2ccc(-c3ccc(C)c(C)c3)nn12 | 32µM
COc1ccc(CC(=O)N2CCC(Cc3nc(-c4ccc(OC)cc4)no3)CC2)cc1 | i
COCCN1CCCCCC(O)c2cc(C(=O)N3CCN(c4cccc(OC)c4)CC3)ccc21 (stereo not given) | i
COc1cc(-c2nccc3c(=O)cc(N(C)c4ccccc4)oc23)ccn1 | i
CC1CCC(C(=O)Nc2ccc(-c3nnc4n3CCCC4)cc2)CC1 (stereo not given) | i
O=C(Cn1ccn2nc(-c3ccccc3)c(CO)c2c1=O)Nc1ccc2c(c1)OCO2 | i
Cc1ccc(OCn2ccc(C(=O)NCc3cnn(C)c3)n2)c(C)c1 | i
COc1ccc(Cc2nc3nccc(-c4cc(OC)c(OC)c(OC)c4)n3n2)cc1 | 14.1µM
Cc1cc2oc(=O)cc(CSc3nnc4ccccn34)c2cc1C | i
COCc1cn2c(=O)n(C)cc(-c3ccc(OC)nc3)c2n1 | i
CN(C(=O)CN1CCN(Cc2ccccc2)CC1)c1ccccc1C(=O)NCc1ccco1 | i
Cc1nnc(-c2cc(-c3cccc(CO)c3)ccn2)n1Cc1cccnc1 | i
COc1ccc(NC(=O)c2nc(-c3ccccc3)n(-c3ccccc3Cl)n2)cc1 | i
CC(=O)Nc1cccc(C(C)NC(=O)Nc2cccc(C(F)(F)F)c2)c1 (stereo not given) | i
O=C1CC2CCN(C(=O)c3ccccc3)CC2CCN1 (stereo not given) | 28µM
Cc1cc(OCc2n[nH]c(=S)n2C)cc(C)c1Cl | i
CN(c1cc(=O)c2ccnc(-c3ccc(F)c(Cl)c3)c2o1)C1CCOCC1 | 35µM
O=Cc1c(-c2ccccc2)c(C=O)n2ccccc12 | i
CN(C)c1ccc2ncc(Nc3ccc(Cl)cn3)n2n1 | 35.5µM
CC(=O)Nc1cccc(-c2nc(-c3c(C)noc3C)cc3c2cc(-c2ccccc2)n3C)c1 | 35µM
Cc1ccc(CNC(=O)c2cc(-c3cccnc3)nc3ccc(C)cc23)cc1 | i
CCc1nc2c(c(-c3ccc(Cl)cc3)n1)CN(S(=O)(=O)c1ccccc1)CC2 | i
COCc1ccc2c(c1)c(OC(C)(C)C(=O)NCCN(C)C)nn2Cc1ccccc1 | 31.6µM
N#Cc1c2c(c3nncn3c1NCc1ccncc1)CN(Cc1ccccc1)CC2 | i
